Source: PubChem BioAssay AID1159580 (chemical genetic matrix, 2015)
Hit rate of the full screen: of about 5,500 compounds, about 2,000 (36%) were called active. Roughly 18% stayed inconclusive and do not appear here. Cut-off read from the data, not from the text of the source: active = normalized growth mostly below about 0.91 (no sharp cut-off); inconclusive = no clear call, values can overlap the other calls; inactive = mostly above about 0.92. This is one part of the list.

Experiment: chemical genetic growth profiling, strain panel (AID 1159580);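 note: tested at 20 µM; growth read once vehicle control cultures reached saturation at 30 °C; 1 = growth at the plate median or of vehicle wells; lower values mean less growth of the strain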
Details: S. cerevisiae deletion strains, growth OD
[1] = locus YHR030C, strain SLT2, active compounds read low
[2] = locus YHR079C, strain IRE1, active compounds read low
[3] = locus YJL095W, strain BCK1, active compounds read low
[4] = locus YJR066W, strain TOR1, active compounds read low
[5] = locus YLR113W, strain HOG1, active compounds read low
[6] = locus YNL183C, strain NPR1, active compounds read low
[7] = locus YOR231W, strain MKK1, active compounds read low
[8] = locus YPL256C, strain CLN2, active compounds read low

Measured: normalized growth

O=C(O)CCCO
inactive: [1] 1.05 | [2] 1.05 | [3] 1.01 | [4] 0.976 | [5] 1.02 | [6] 0.983 | [7] 1.02 | [8] 1.01

CC/C=C\C/C=C\C/C=C\C/C=C\C/C=C\CCCC(=O)OCC
inactive: [1] 0.979 | [2] 0.924 | [3] 0.945 | [4] 0.94 | [5] 0.902 | [6] 0.927 | [7] 0.949 | [8] 0.897
